Source: PubChem BioAssay AID765 (NMMLSC, 2007)
A number with no mark means an inactive call. Calls of active or inactive are those of the source. Rule as the data show it: active = inhibition above about 31%; inactive = the rest.

Target: N-formyl peptide receptor 2 (Homo sapiens) (UniProt P25090)
Assay: human FPR2 ligand displacement single-point screen – cell-based, flow cytometry, single concentration (AID 765)
Settings: FPRL1-expressing cells, fluorescent ligand binding inhibition, stronger effect = higher value; at 5.1 µM unless noted

N-formyl peptide receptor 2 (Homo sapiens), sequence (P25090 whole entry, looked up): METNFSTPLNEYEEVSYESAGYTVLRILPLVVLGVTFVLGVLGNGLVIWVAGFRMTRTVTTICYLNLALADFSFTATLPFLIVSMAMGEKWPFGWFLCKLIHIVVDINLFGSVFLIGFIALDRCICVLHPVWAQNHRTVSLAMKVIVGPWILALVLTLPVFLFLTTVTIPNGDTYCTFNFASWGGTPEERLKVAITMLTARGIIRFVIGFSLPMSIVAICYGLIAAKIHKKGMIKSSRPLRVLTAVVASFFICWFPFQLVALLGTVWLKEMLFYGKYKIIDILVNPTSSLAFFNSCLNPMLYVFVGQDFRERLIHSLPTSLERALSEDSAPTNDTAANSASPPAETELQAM

Row | Structure (SMILES) | inhibition
1 | O=C(N1CCN(c2nc(-c3ccccc3)c3cc([N+](=O)[O-])ccc3n2)CC1)C(F)(F)F | -4.2% [at 5.2 µM]
2 | COc1cccc(C(=O)Nc2cc(-c3cn4cccnc4n3)ccc2OC)c1 | 12.2% [at 5.9 µM]
3 | CC(C)(C)OC(=O)N1CCN(c2nc(-c3ccccc3Cl)c3cc(Br)ccc3n2)CC1 | -9.1% [at 4.4 µM]
4 | COc1ccc(-c2cn3cccnc3n2)cc1NC(=O)c1ccc(F)c(F)c1 | -13.5% [at 5.8 µM]
5 | CCCCOc1ccc(C(=O)Nc2cc(-c3cn4cccnc4n3)ccc2OC)cc1 | 1.7% [at 5.3 µM]
6 | CCOC(=O)N1CCN(c2nc(-c3ccccc3Cl)c3cc(Br)ccc3n2)CC1 | -4.5% [at 4.7 µM]
7 | COc1cccc(-c2cc(C(F)(F)F)nc(N3CCN(C(c4ccccc4)c4ccccc4)CC3)n2)c1 | -3.9% [at 4.4 µM]
8 | O=C(O)CCC(=O)N1CCN(c2nc(-c3ccccc3)c3cc([N+](=O)[O-])ccc3n2)CC1 | 3.6%
9 | COc1ccc(-c2cc(C#N)nc(N3CCN(c4ccccc4)CC3)n2)cc1 | 5.3% [at 6 µM]
10 | CN1CCN(c2nc(-c3ccccc3)c3cc(Cl)ccc3n2)CC1 | -15% [at 6.6 µM]
11 | CCOC(=O)N1CCN(c2nc(-c3ccc(C)cc3)cc(C(F)F)n2)CC1 | 1% [at 5.9 µM]
12 | COc1ccc(-c2cn3cccnc3n2)cc1NC(=O)c1ccccc1Br | 3.2% [at 5.3 µM]
13 | COc1ccc(C2CC(=O)c3cnc(N4CCN(Cc5ccc6c(c5)OCO6)CC4)nc3C2)cc1OC (configuration not stated) | 11.9% [at 4.4 µM]
14 | COc1ccc(-c2cn3cccnc3n2)cc1NC(=O)c1ccc(Br)o1 | -10% [at 5.4 µM]
15 | CC1(C)CC(=O)c2cnc(N3CCN(Cc4ccc5c(c4)OCO5)CC3)nc2C1 | -3.3% [at 5.6 µM]
16 | Clc1cccc(-c2nc(N3CCN(C4CCCCC4)CC3)nc3c2COc2ccccc2-3)c1 | -1.5% [at 4.8 µM]
17 | CCCC(=O)Nc1cc(-c2cn3cccnc3n2)ccc1OC | 2.2% [at 7.2 µM]
18 | COc1ccc(C2CC(=O)c3cnc(N4CCN(Cc5ccc6c(c5)OCO6)CC4)nc3C2)cc1 (configuration not stated) | 8% [at 4.7 µM]
19 | O=C(O)/C=C\C(=O)N1CCN(c2nc(-c3ccccc3)c3cc(Br)ccc3n2)CC1 | 15.8% [at 4.8 µM]

Row | Structure (SMILES) | inhibition
20 | COc1ccc(-c2cn3cccnc3n2)cc1NC(=O)c1cccc(Cl)c1 | 25.4% [at 5.9 µM]
21 | CCOC(=O)N1CCN(c2nc(-c3ccc(Cl)cc3)cc(C(F)(F)F)n2)CC1 | -12% [at 5.4 µM]
22 | Cc1ccc2nc(N3CCN(c4ccccc4Cl)CC3)nc(-c3ccccc3)c2c1 | 33.4% [at 5.4 µM] (active)
23 | O=C(c1cccc(F)c1)N1CCN(c2nc(-c3cccs3)cc(C(F)(F)F)n2)CC1 | -12.6%
24 | CCCC(=O)Nc1cccc(-c2cn3cccnc3n2)c1 | -2.8% [at 7.9 µM]
25 | Clc1ccccc1-c1nc(N2CCN(c3ccccc3)CC2)nc2ccc(Br)cc12 | -7.9% [at 4.6 µM]
26 | COc1ccc(-c2nc(N3CCN(C)CC3)[nH]c(=O)c2C#N)cc1 | -9.7% [at 6.8 µM]
27 | Cc1ccc(-c2cc(C(F)F)nc(N3CCN(Cc4ccccc4)CC3)n2)cc1 | -4.2% [at 5.6 µM]
28 | COc1ccc(-c2cc(C(F)(F)F)nc(N3CCN(c4ccc(F)cc4)CC3)n2)cc1OC | 5.4% [at 4.8 µM]
29 | CCN1CCN(c2nc(-c3cccc(Cl)c3)c3c(n2)-c2ccccc2OC3)CC1 | -10.9% [at 5.5 µM]
30 | COc1ccc(-c2cn3cccnc3n2)cc1NC(=O)CCc1ccccc1 | 16% [at 6 µM]
31 | CCC(CC)C(=O)Nc1cc(-c2cn3cccnc3n2)ccc1OC | 11.5% [at 6.6 µM]
32 | COc1ccc(CC(=O)Nc2cc(-c3cn4cccnc4n3)ccc2OC)cc1 | 64.2% [at 5.7 µM] (active)
33 | CCOC(=O)N1CCN(c2nc(-c3cccc(OC)c3)cc(C(F)(F)F)n2)CC1 | -16.3% [at 5.4 µM]
34 | CC(N)C(=O)N1CCN(c2nc(-c3ccccc3)c3cc([N+](=O)[O-])ccc3n2)CC1 (configuration not stated) | 3.9% [at 5.5 µM]
35 | O=C(c1ccccc1)N1CCN(c2nc(-c3ccccc3)c3cc([N+](=O)[O-])ccc3n2)CC1 | 18.8%
36 | COc1ccccc1-c1cc(C(F)(F)F)nc(N2CCN(c3ccccc3OC)CC2)n1 | -2.8% [at 5 µM]
37 | FC(F)(F)c1cc(-c2ccccc2)nc(N2CCN(c3ccccc3)CC2)n1 | -10.6% [at 5.8 µM]
